In PubChem BioAssay (EPA / NIEHS):
Activity calls are given as the source filed them. Rule for the calls: active = hit-call score of the fitted dose curve at least 0.9, where 1 is the maximum; inactive = score below 0.9.

Legend:
Settings in all cases: mRNA level, 48 h; actives raise or lower the signal
[1] = read-out: Lipase C (LIPC), LIPC (gene 3990); assay: LTEA_HepaRG_LIPC: Life Technologies and Expression Analysis (LTEA) Assay for Lipase C (LIPC) using HepaRG (AID 2283514)
In short: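 Read-out is LIPC transcript level by TaqMan qRT-PCR, normalized to three housekeeping genes, after 48 h chemical treatment of human HepaRG liver cells. Curves span eight concentrations topping at 100 uM; activity in either direction scored relative to 0.5% DMSO.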

[2] = read-out: Lipoprotein lipase (LPL), LPL (gene 4023); assay: LTEA_HepaRG_LPL: Life Technologies and Expression Analysis (LTEA) Assay for Lipoprotein lipase (LPL) using HepaRG (AID 2283515)
In short: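 Read-out is LPL transcript level by qRT-PCR, normalized to three housekeeping genes and fitted bidirectionally against the DMSO control. Human HepaRG cells received chemicals for 48 h at up to 100 uM.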

[3] = read-out: MicroRNA 122 (MIR122), gene 406906; assay: LTEA_HepaRG_MIR122: Life Technologies and Expression Analysis (LTEA) Assay for MicroRNA 122 (MIR122) using HepaRG (AID 2283516); note: the transcript read is the microRNA miR-122
In short: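 Differentiated human HepaRG cells in serum-free induction medium exposed 48 h to 8 half-log concentrations from 100 uM in 0.5% DMSO, duplicate. MIR122 quantified by Fluidigm TaqMan qRT-PCR, normalised to ACTB, GAPDH, POLR2A; fold change fitted bidirectionally versus DMSO.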

[4] = read-out: matrix metalloproteinase-10 (MMP10), MMP10 (gene 4319); assay: LTEA_HepaRG_MMP10: Life Technologies and Expression Analysis (LTEA) Assay for matrix metalloproteinase-10 (MMP10) using HepaRG (AID 2283517)
In short: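 Gain or loss of MMP10 mRNA is fitted relative to the 0.5% DMSO vehicle. The human hepatic line HepaRG receives a 48-hour serum-free exposure, in duplicate, with a maximum concentration of 100 uM.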

MYC, MYC (gene 4609) = assay: LTEA_HepaRG_MYC: Life Technologies and Expression Analysis (LTEA) Assay for MYC using HepaRG (AID 2283518)
In short: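 MYC transcript changes, up or down relative to 0.5% DMSO, from TaqMan qRT-PCR normalized to three housekeeping genes. Human HepaRG cultures received chemicals for 48 h at eight half-log concentrations up to 100 uM, in duplicate.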

[5] = read-out: matrix metalloproteinase-3 (MMP3), MMP3 (gene 4314); assay: LTEA_HepaRG_MMP3: Life Technologies and Expression Analysis (LTEA) Assay for matrix metalloproteinase-3 (MMP3) using HepaRG (AID 2283519)
In short: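 HepaRG, human; 48 h dosing, 8 conc. (max 100 uM, half-log), duplicate, 0.5% DMSO. Readout: MMP3 transcript by Fluidigm TaqMan qRT-PCR, ACTB/GAPDH/POLR2A-normalised. Gain or loss fitted vs DMSO.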

[6] = read-out: Nuclear factor NF-kappa-B p105 subunit (Homo sapiens) (UniProt P19838); assay: LTEA_HepaRG_NFKB1: Life Technologies and Expression Analysis (LTEA) Assay for Nuclear Factor Kappa B Subunit 1 (NFKB1) using HepaRG (AID 2283521)
In short: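 Differentiated human HepaRG cells in serum-free induction medium with 0.5% DMSO were exposed for 48 h to eight half-log concentrations, top 100 uM, in duplicate. NFKB1 mRNA measured by Fluidigm TaqMan qRT-PCR, normalised to ACTB, GAPDH and POLR2A; bidirectional fit versus DMSO.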

[7] = read-out: Protein phosphatase 2A (PPP2R4), PTPA (gene 5524); assay: LTEA_HepaRG_PPP2R4: Life Technologies and Expression Analysis (LTEA) Assay for Protein phosphatase 2A (PPP2R4) using HepaRG (AID 2283522)
In short: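 Differentiated human HepaRG cells in serum-free induction medium were exposed 48 h to 8 concentrations (top 100 µM, half-log steps, duplicate) in 0.5% DMSO. PPP2R4 mRNA was measured by TaqMan qRT-PCR, normalised to ACTB, GAPDH and POLR2A, and fitted bidirectionally versus DMSO.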

[8] = read-out: Phosphatase and tensin (PTEN), PTEN (gene 5728); assay: LTEA_HepaRG_PTEN: Life Technologies and Expression Analysis (LTEA) Assay for Phosphatase and tensin (PTEN) using HepaRG (AID 2283523)
In short: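 Read-out is PTEN transcript level by multiplexed TaqMan qRT-PCR after 48 h chemical treatment of human HepaRG cultures in serum-free induction medium. Concentrations spanned 100 uM downward in half-log steps, 0.5% DMSO throughout; activity fitted in both directions against vehicle.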

[9] = read-out: solute carrier (SLC22A1), SLC22A1 (gene 6580); assay: LTEA_HepaRG_SLC22A1: Life Technologies and Expression Analysis (LTEA) Assay for solute carrier (SLC22A1) using HepaRG (AID 2283524)
In short: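 HepaRG (human liver line), 48 h dosing in serum-free induction medium; 8 conc., half-log down from 100 uM, 0.5% DMSO vehicle, duplicates. Endpoint: SLC22A1 mRNA, qRT-PCR, housekeeping-normalized; gain/loss fit vs DMSO.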

[10] = read-out: Pyruvate Dehydrogenase Kinase 4 (PDK4), PDK4 (gene 5166); assay: LTEA_HepaRG_PDK4: Life Technologies and Expression Analysis (LTEA) Assay for Pyruvate Dehydrogenase Kinase 4 (PDK4) using HepaRG (AID 2283525)
In short: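 In this multiplexed human HepaRG expression assay, cells are treated 48 h with test chemicals across an eight-point range starting at 100 uM. PDK4 mRNA changes, normalized to ACTB/GAPDH/POLR2A, are fitted in both directions relative to vehicle.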

[11] = read-out: NAD(P)H dehydrogenase [quinone] 1 (NQO1), NQO1 (gene 1728); assay: LTEA_HepaRG_NQO1: Life Technologies and Expression Analysis (LTEA) Assay for NAD(P)H dehydrogenase [quinone] 1 (NQO1) using HepaRG (AID 2283526)
In short: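 Differentiated human HepaRG cells in serum-free induction medium, dosed in duplicate for 48 h at 8 half-log concentrations up to 100 uM in 0.5% DMSO. NQO1 mRNA by qRT-PCR normalized to ACTB, GAPDH, POLR2A; bidirectional fit versus DMSO baseline.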

[12] = read-out: succinate dehydrogenase complex iron sulfur subunit B (SDHB), SDHB (gene 6390); assay: LTEA_HepaRG_SDHB: Life Technologies and Expression Analysis (LTEA) Assay for succinate dehydrogenase complex iron sulfur subunit B (SDHB) using HepaRG (AID 2283528)
In short: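 HepaRG cells (~100,000/well, plated 48 h) exposed in duplicate for 48 h in serum-free induction medium to 8-point half-log series from 100 uM in 0.5% DMSO; mRNA by qRT-PCR normalised to ACTB, GAPDH, POLR2A; bidirectional fit versus DMSO.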

[13] = read-out: Signal transducer and activator of transcription 3 (Homo sapiens) (UniProt P40763); assay: LTEA_HepaRG_STAT3: Life Technologies and Expression Analysis (LTEA) Assay for Signal transducer and activator of transcription (STAT3) using HepaRG (AID 2283529)
In short: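 Read-out is STAT3 mRNA level by qRT-PCR, normalized to three housekeeping genes, in human HepaRG liver cells treated for 48 h. Concentrations ran from 100 uM downward in half-log steps; curves were fitted for gain or loss relative to 0.5% DMSO.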

[14] = read-out: solute carrier (SLCO1B1), SLCO1B1 (gene 10599); assay: LTEA_HepaRG_SLCO1B1: Life Technologies and Expression Analysis (LTEA) Assay for solute carrier (SLCO1B1) using HepaRG (AID 2283530)
In short: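 SLCO1B1 transcript levels were quantified by TaqMan qRT-PCR using three housekeeping genes for normalization. This followed 48 h chemical exposure (100 uM top, half-log, 8 points, 0.5% DMSO) of HepaRG liver cells, with gain or loss fitted relative to DMSO.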

[15] = read-out: sulfotransferase 2A1 (SULT2A1), SULT2A1 (gene 6822); assay: LTEA_HepaRG_SULT2A1: Life Technologies and Expression Analysis (LTEA) Assay for sulfotransferase 2A1 (SULT2A1) using HepaRG (AID 2283531)
In short: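 Expression change of SULT2A1, by qRT-PCR with three housekeeping-gene normalization, was scored bidirectionally versus DMSO. Cells: differentiated HepaRG, dosed in duplicate for 48 h across 8 points, highest 100 µM, half-log dilution, 0.5% DMSO.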

[16] = read-out: Transforming Growth Factor (TGFB1), TGFB1 (gene 7040); assay: LTEA_HepaRG_TGFB1: Life Technologies and Expression Analysis (LTEA) Assay for Transforming Growth Factor (TGFB1) Transporter using HepaRG (AID 2283533)
In short: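 TGFB1 transcript measured by qRT-PCR with normalisation to three housekeeping genes (ACTB, GAPDH, POLR2A); human HepaRG line treated in duplicate for 48 hr with an 8-point series topping at 100 uM, 0.5% DMSO vehicle, bidirectionally fitted.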

[17] = read-out: Paternally Expressed 10 (PEG10), PEG10 (gene 23089); assay: LTEA_HepaRG_PEG10: Life Technologies and Expression Analysis (LTEA) Assay for Paternally Expressed 10 (PEG10) using HepaRG (AID 2283520)
In short: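 Differentiated HepaRG cells exposed 48 h in serum-free induction medium to eight half-log concentrations topping at 100 uM, 0.5% DMSO, in duplicate. PEG10 mRNA quantified by TaqMan qRT-PCR, normalized to ACTB, GAPDH and POLR2A; bidirectional fit versus DMSO.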

[18] = read-out: Nuclear factor erythroid 2-related factor 2 (Homo sapiens) (UniProt Q16236); assay: LTEA_HepaRG_NFE2L2: Life Technologies and Expression Analysis (LTEA) Assay for Nuclear factor erythroid 2-related factor 2 (NFE2L2) Transcription Factor using HepaRG (AID 2283527)
In short: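 Transcript level of NFE2L2 is the read-out, measured by microfluidic TaqMan qRT-PCR and normalized to three housekeeping genes. Human HepaRG cultures received test chemical for 48 h at up to 100 uM in half-log steps. Gain or loss of signal is fitted relative to 0.5% DMSO.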

Measured: AC50

Sequence of Signal transducer and activator of transcription 3 (Homo sapiens) (P40763 whole entry, looked up): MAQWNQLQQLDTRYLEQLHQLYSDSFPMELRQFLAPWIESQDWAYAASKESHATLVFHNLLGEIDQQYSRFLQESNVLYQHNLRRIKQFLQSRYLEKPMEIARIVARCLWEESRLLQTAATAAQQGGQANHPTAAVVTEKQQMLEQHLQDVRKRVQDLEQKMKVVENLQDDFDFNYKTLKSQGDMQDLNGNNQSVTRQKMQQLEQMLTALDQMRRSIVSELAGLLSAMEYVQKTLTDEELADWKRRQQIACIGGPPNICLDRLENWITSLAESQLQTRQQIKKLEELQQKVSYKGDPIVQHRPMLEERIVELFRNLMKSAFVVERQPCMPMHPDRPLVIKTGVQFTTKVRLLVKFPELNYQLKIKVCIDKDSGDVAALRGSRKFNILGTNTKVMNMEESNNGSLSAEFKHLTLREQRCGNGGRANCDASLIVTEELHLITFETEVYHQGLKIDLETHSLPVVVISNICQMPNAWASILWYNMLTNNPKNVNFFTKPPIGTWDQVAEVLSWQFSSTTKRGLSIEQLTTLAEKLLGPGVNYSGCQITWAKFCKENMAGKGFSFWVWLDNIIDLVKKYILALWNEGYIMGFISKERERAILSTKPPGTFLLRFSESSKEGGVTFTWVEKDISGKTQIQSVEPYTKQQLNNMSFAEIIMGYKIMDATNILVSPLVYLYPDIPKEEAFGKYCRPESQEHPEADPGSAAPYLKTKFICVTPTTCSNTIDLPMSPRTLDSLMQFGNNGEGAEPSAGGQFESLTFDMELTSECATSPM
Sequence of Nuclear factor NF-kappa-B p105 subunit (Homo sapiens) (P19838 whole entry, looked up): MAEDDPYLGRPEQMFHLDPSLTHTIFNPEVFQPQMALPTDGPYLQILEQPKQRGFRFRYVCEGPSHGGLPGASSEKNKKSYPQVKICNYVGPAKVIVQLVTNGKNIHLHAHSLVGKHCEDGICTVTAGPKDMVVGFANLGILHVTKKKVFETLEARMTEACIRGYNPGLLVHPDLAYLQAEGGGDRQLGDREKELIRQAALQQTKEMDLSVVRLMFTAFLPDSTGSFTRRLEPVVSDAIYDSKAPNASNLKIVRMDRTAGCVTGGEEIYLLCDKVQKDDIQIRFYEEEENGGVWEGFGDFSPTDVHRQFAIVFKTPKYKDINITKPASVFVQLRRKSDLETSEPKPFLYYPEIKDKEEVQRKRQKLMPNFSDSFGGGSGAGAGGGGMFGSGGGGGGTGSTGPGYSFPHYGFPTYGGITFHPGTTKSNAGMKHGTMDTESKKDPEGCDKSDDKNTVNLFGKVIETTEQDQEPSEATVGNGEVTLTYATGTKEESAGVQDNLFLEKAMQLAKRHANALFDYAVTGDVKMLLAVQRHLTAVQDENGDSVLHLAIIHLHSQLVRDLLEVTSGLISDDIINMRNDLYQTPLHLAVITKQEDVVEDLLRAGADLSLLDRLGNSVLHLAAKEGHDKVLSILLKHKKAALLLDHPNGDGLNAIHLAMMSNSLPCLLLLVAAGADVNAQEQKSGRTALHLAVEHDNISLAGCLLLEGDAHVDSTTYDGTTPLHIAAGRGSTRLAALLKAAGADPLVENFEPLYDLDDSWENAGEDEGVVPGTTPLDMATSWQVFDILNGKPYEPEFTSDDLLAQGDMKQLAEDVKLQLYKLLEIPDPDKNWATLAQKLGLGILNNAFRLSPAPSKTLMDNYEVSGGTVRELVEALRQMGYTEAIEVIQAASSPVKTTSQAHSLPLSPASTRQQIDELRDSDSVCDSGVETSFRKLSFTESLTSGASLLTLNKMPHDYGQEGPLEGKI
Sequence of Nuclear factor erythroid 2-related factor 2 (Homo sapiens) (Q16236 whole entry, looked up): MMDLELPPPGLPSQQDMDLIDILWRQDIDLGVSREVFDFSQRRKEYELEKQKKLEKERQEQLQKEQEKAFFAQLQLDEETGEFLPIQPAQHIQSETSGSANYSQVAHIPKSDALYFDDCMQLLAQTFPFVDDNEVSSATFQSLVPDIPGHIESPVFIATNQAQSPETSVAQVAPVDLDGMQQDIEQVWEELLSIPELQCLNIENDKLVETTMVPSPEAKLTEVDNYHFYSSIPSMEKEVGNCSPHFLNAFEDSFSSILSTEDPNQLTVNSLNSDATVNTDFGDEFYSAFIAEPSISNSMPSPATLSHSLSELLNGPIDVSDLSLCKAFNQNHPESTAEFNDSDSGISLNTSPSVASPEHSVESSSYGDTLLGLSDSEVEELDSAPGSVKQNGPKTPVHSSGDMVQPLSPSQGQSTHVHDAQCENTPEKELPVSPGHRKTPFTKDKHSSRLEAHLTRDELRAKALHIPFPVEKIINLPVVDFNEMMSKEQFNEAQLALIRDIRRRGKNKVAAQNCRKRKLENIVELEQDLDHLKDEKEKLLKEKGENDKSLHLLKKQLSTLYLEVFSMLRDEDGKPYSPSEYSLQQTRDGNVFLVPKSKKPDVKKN

O=C(Nc1ccccc1)Nc1ccnc(Cl)c1
inactive: [3] | [4] | MYC, MYC (gene 4609) | [5] | [10]
active: [1] 24 µM | [2] 81.8 µM | [6] 39.2 µM | [7] 77.7 µM | [8] 75.2 µM | [9] 68 µM | [11] 82.6 µM | [12] 94 µM | [13] 42.6 µM | [14] 82.1 µM | [15] 81.5 µM | [16] 80 µM

CC(C)C1(C)N=C(c2nc3ccccc3cc2C(=O)O)NC1=O (configuration not stated)
not listed: [17] | [18]
inactive: all other assays above

OC(c1ccc(Cl)cc1)(c1cncnc1)c1ccccc1Cl (configuration not stated)
active: [1] 85.7 µM | [2] 50 µM | [3] 73.2 µM | [4] 58.9 µM | MYC, MYC (gene 4609) 80.4 µM | [17] 5.86 µM | [7] 66.4 µM | [9] 81.8 µM | [10] 75.9 µM | [18] 44.6 µM | [14] 85.2 µM | [15] 77 µM | [16] 50 µM
inactive: [5] | [8] | [11] | [12] | [13]
